The full list was thinned out, with hits kept by preference. The true hit rate is not given.
Test system: T1, Caupolican (Caup) homeodomain DNA-binding domain
T1 sequence: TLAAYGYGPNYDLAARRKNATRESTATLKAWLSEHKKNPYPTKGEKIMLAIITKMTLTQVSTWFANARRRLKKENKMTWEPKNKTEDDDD
Test: PBM E-score (8-mer, recovered from the published 9-mer minima) (E-score (dimensionless, -0.5 to 0.5)); Drosophila protein; higher = stronger relative binding preference, active = 0.31 or more
Method in brief: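 Caup's homeodomain DNA-binding domain (residues 214-303) was made by in vitro transcription and translation and applied at 100 nM to custom-designed protein binding microarrays. Each value is an enrichment score that gives relative binding preference for a short DNA word, with higher meaning stronger. The 8-mer values were recovered from published 9-mer scores, each of which was the minimum of its two constituent 8-mer scores. A cutoff of 0.31 marks candidate sites.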

PBM E-score, active:
AATACACA 0.311
AGAACATG 0.406
GGTACAAC 0.32
AACAACTA ≥ 0.319
CGTGTTAA ≥ 0.33
TACAAGTA ≥ 0.407
AACTTACA ≥ 0.344
AGTAACAT 0.316
ACATGTAA 0.468
CAACATGC 0.317
ATGACAAC 0.375
CTGTACAA 0.335
GAACACAA 0.317

PBM E-score, inactive:
ACAAACAC 0.301
GCTTCCAC -0.182
CAAGCCCC -0.174
GTGTATAA 0.202
CATTTCAG 0.00691
AACATCTA 0.252
AACACGTT 0.292
GTCGCCAA -0.0201
CGTCTAAG -0.13
GAGTTTGA 0.0834
ACACGGTG 0.307
GCACATAA 0.0651
GTAGCAAC 0.128
TGACAGCA 0.185
CAGGGATC -0.124
AGCCTACT -0.116
GAAGATGC -0.152
GCGGTTCA -0.101
AACACGAA 0.293
AGATGTCA 0.279
ATGTATTC 0.222
ACTGTAAA 0.154
GCAACATA 0.204
AGTATCTG 0.00127
CTTGGATC 0.0244
GGACATAA 0.211
ATAGCTCG -0.0531
TAAACGCA 0.034
AGGTGTAA 0.2
ATGGTATG 0.132
AAGTCAAA 0.0275
GAATTACA 0.29
CCATGCTC -0.00716
CGCTTGGA -0.0438
GTTAGTAA 0.177
GCACATGA 0.182
GAGTAGTA 0.0893
CGGGACTC -0.204
CTCATCTC -0.158
GGTATGTA 0.277
ATTAGGAA 0.0485
CGTCTTGA -0.0138
GAATGTCC 0.145
ACAGGCGC -0.0681
AAAATTTC -0.0281
ATAAACAC 0.251
CATTCATA 0.179
CCTGTCAG 0.115
AGAGGTGG -0.107

— the supplement of paper PMC3724861
